Values without a mark were called inactive. No rule for the calls is given here.
target: Pantothenate synthetase (Mycobacterium tuberculosis (strain ATCC 25618 / H37Rv)) (UniProt P9WIL5); test: Recombinant Mtb pantothenate synthetase (PanC) inhibitors, coupled enzyme, confirmatory (AID 375); conditions: coupled enzyme assay; at 10 µM, stronger effect = higher value;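 also: 0% = full reaction with vehicle and 100% = no enzyme background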
Sequence (P9WIL5 whole entry, looked up): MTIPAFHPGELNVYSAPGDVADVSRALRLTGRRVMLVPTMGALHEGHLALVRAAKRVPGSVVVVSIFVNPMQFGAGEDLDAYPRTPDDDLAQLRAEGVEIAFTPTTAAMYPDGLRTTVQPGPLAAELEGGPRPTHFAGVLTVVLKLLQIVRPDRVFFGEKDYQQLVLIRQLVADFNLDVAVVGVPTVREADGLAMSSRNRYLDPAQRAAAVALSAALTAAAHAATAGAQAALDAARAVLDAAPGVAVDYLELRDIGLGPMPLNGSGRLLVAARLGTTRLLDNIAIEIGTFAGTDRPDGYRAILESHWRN

SMILES	inhibition [%]
Cn1cccc1Cc1nnc(SCC(=O)Nc2ccc(F)cc2F)n1-c1ccc(F)cc1	4
N#Cc1cc2ccc(N3CCOCC3)cc2cc1C#N	0
OC(CCN1CCOCC1)(c1ccc(Cl)cc1)C1CCCCC1 (stereo not given)	0
COc1ccc(CCn2c(NCCCN3CCOCC3)nc3c2c(=O)[nH]c(=O)n3C)cc1	0
C=CCn1c(COc2ccc(Cl)cc2)nnc1SCC(=O)N1CC(=O)Nc2ccccc21	0
COc1ccc(-c2cc(C(F)(F)F)nc(SCC(=O)NCc3ccco3)n2)cc1OC	3
CC(C)CNC(=O)c1ccccc1NC(=O)c1ccc(CN2CCOCC2)cc1	3
Cc1nc2ccccc2n1CCC(=O)Nc1cccc(F)c1	4
O=C(Cc1c(O)c2ccccc2[nH]c1=O)NCc1ccc(F)cc1	0
CCC12CN3CC(CC)(CN(C1)C3c1ccc(OC(C)C)cc1)C2=O (stereo not given)	9
O=C(Nc1ccccc1)c1cnc2n(c1=O)CCS2	0
CCOC(=O)C1=C(c2ccccc2)N2CCS(=O)(=O)N=C2S1	0
OCCNC1=NCCN1	1
O=C(C(c1ccccc1)c1ccccc1)N1CCN(Cc2ccccn2)CC1	0
CC(NC(=O)Nc1nccs1)(C(F)(F)F)C(F)(F)F	5
Cc1cc(Br)c(S(=O)(=O)n2nnc3ccccc32)cc1C	2
CSc1ccc(S(=O)(=O)Nc2cccc(F)c2)cc1	0
C[C@]12C=CC(=O)C=C1CC[C@H]1[C@@H]3C[C@@H](O)[C@](O)(C(=O)CO)[C@@]3(C)C[C@H](O)[C@@]12F	0
Cc1ccc(S(=O)(=O)N(C)CC(=O)NC2CC(C)(C)NC(C)(C)C2)cc1	0
Cc1ccc(-n2ncc3c(=O)n(CC(=O)NCc4ccco4)cnc32)cc1	0

SMILES	inhibition [%]
CCn1c(=S)ccc2ccc(OC)cc21	0
O=C(CCn1c(=O)sc2ccccc21)Nc1nccs1	0
O=C(O)C1CC=CCC1C(=O)NCc1ccccc1 (stereo not given)	1
CCOc1ccccc1NC(=O)CSc1nnc(Cc2cccn2C)n1-c1ccc(F)cc1	5
COC(=O)C1=C(C)N(Cc2ccco2)C(=O)C1	0
COCCNC(=O)c1c(N)n(CCC2=CCCCC2)c2nc3ccccc3nc12	0
Cc1cc(-c2ccccc2)c(C#N)c(N)n1	1
CCOC(=O)c1sc(N2C(=O)C(O)=C(C(=O)c3ccco3)C2c2ccccc2)nc1C (stereo not given)	0
CC(=O)c1cccc(NC(=O)CCOc2ccccc2)c1	1
Cc1cc(NC(=O)Cc2c(F)cccc2Cl)no1	10
CCC(C)c1ccc(NC(=O)c2cccnc2)cc1 (stereo not given)	9
COc1cccc(Nc2cc(C)nc3ccccc23)c1	1
O=P(O)(O)C(O)C(F)(F)C(F)(F)C(F)(F)C(F)F (stereo not given)	0
Cc1cc(C)n2nc(SCC(=O)N(C)c3ccccc3)nc2n1	1
O=C(Nc1ccccc1C(=O)N1CCOCC1)c1ccncc1	0
CCCn1c2c(c(O)c(C(=O)Nc3ccc(C)cn3)c1=O)CCCC2	4
CCOC(=O)N1CCC(=C2c3ccc(Cl)cc3CCc3cccnc32)CC1	5
COc1ccc(-c2nc(C(N)=O)c3[nH]c(=O)n(-c4cccc(Cl)c4)c3n2)cc1OC	1
COc1ccc(Nc2ncc3c(n2)CC(c2ccc(OC)cc2)CC3=O)cc1 (stereo not given)	3
CCCn1c(C)cc(C(=O)COc2ncnc3sccc23)c1C	4
